Nine molecules from PubChem BioAssay (NCI) can be followed below.

Some test systems named below: SR leukemia; RPMI-8226 leukemia; OVCAR-8 ovarian; OVCAR-5 ovarian; OVCAR-4 ovarian; SK-OV-3 ovarian; IGROV1 ovarian; OVCAR-3 ovarian; HS 578T breast; NCI/ADR-RES ovarian; T-47D breast; MDA-MB-435 melanoma; SW-620 colon; MCF7 breast; HCT-116 colon; HCC-2998 colon; KM12 colon; BT-549 breast.
What all share (assay): NCI-60 one-dose screen, 48 h (100 = growth as untreated, 0 = no growth, -100 = all killed)
Settings in all cases: 10 µM unless noted

Compounds without any hit were thinned out: in the full panel of roughly 83,000, 20% have a hit.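 A percent growth of 40 corresponds to 60% growth inhibition; 0 means no net growth; -100 means all cells died. Active threshold: below 10.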 Values without a mark were called inactive. Active and inactive are the calls of the source.

Turning to `Cc1nc(NC(=O)NC2CCCCC2)sc1C(=O)NN`, the growth in the experiment with SR leukemia was 131%; in the experiment with RPMI-8226 leukemia, 112%; in the experiment with OVCAR-8 ovarian, 102%; in the experiment with OVCAR-5 ovarian it was 102%; with OVCAR-4 ovarian, 109%; with SK-OV-3 ovarian, 116%. For the same molecule, the growth in the experiment on IGROV1 ovarian is 72.2%; with OVCAR-3 ovarian, 99.5%; in the experiment with HS 578T breast, 105%; with NCI/ADR-RES ovarian it was 118%; with T-47D breast it was 112%; with MDA-MB-435 melanoma, 115%. Moreover, the growth was 106% with SW-620 colon; 105% in the experiment on MCF7 breast; 83.8% in the experiment with HCT-116 colon; 162% in the experiment with HCC-2998 colon; 102% in the experiment on KM12 colon.
As for `O=C1Nc2c(c(=O)n(-c3ccccc3)c3ccccc23)C(c2ccc(Cl)cc2)N1` (configuration not stated), the growth is 77.8% in the experiment on SR leukemia; 90.5% with RPMI-8226 leukemia; 82.4% in the experiment on OVCAR-8 ovarian; 101% in the experiment on OVCAR-5 ovarian; 105% with OVCAR-4 ovarian; 89.8% in the experiment with SK-OV-3 ovarian. The growth with IGROV1 ovarian was 84%; in the experiment with OVCAR-3 ovarian, 106%; in the experiment on HS 578T breast, 70.2%; with NCI/ADR-RES ovarian, 99.7%; with T-47D breast it was 91.5%; with MDA-MB-435 melanoma, 99.9%. In addition, the growth was 98% in the experiment with SW-620 colon; 91.1% in the experiment on MCF7 breast; 56.2% in the experiment with HCT-116 colon; 61% in the experiment with HCC-2998 colon; 61.1% with KM12 colon.
On to `O=Nc1ccc(O)c2ccccc12`, for which the growth was 11.5% with SR leukemia; -12.1% (active) with RPMI-8226 leukemia; 7.56% (active) in the experiment with OVCAR-8 ovarian; 1.31% (active) in the experiment with OVCAR-5 ovarian; -96.5% (active) in the experiment on OVCAR-4 ovarian; 99.9% in the experiment with SK-OV-3 ovarian. Moreover, the growth is 2.08% (active) in the experiment with IGROV1 ovarian; -6.85% (active) in the experiment with OVCAR-3 ovarian; 53.2% with HS 578T breast; -0.605% (active) with NCI/ADR-RES ovarian; -9.85% (active) with T-47D breast; -63.8% (active) in the experiment with MDA-MB-435 melanoma. Further, the growth is 12.1% with SW-620 colon; -37.8% (active) with MCF7 breast; 0.195% (active) in the experiment with HCT-116 colon; 68.4% in the experiment on HCC-2998 colon; 14% with KM12 colon.
For the molecule `Cc1ccc(CC(=O)O)c(C)c1`, the growth in the experiment on SR leukemia was 94.1%; with RPMI-8226 leukemia it was 104%; in the experiment on OVCAR-8 ovarian, 100%; in the experiment with OVCAR-5 ovarian, 98.8%; in the experiment on OVCAR-4 ovarian it was 105%; with SK-OV-3 ovarian, 108%. The growth in the experiment with IGROV1 ovarian is 112%; in the experiment with OVCAR-3 ovarian it was 103%; with HS 578T breast, 101%; in the experiment with NCI/ADR-RES ovarian, 101%; with T-47D breast, 97.1%; with BT-549 breast, 119%. In addition, the growth with MDA-MB-435 melanoma is 108%; with MCF7 breast, 95.7%; in the experiment with HCT-116 colon it was 107%; in the experiment with HCC-2998 colon, 89.8%; in the experiment on KM12 colon, 105%.
As to `N=C(N)c1ccc(-c2ccc(-c3ccc(Cl)cc3)s2)s1`, the growth was -30.1% (active) in the experiment on SR leukemia; -38.2% (active) with RPMI-8226 leukemia; -37% (active) in the experiment with OVCAR-8 ovarian; -79.4% (active) in the experiment on OVCAR-5 ovarian; -50.8% (active) in the experiment with OVCAR-4 ovarian; -50.9% (active) in the experiment on SK-OV-3 ovarian. Besides, the growth is -49.5% (active) in the experiment on IGROV1 ovarian; -78.8% (active) with OVCAR-3 ovarian; -21.7% (active) in the experiment with HS 578T breast; -47% (active) in the experiment on NCI/ADR-RES ovarian; -31.7% (active) in the experiment with T-47D breast; 76.4% in the experiment on BT-549 breast. For the same molecule, the growth in the experiment on MDA-MB-435 melanoma was -91.4% (active); in the experiment on SW-620 colon, -69.5% (active); in the experiment with HCT-116 colon it was -98.4% (active); in the experiment on HCC-2998 colon, -74.2% (active); with KM12 colon, -85.3% (active).
On to `CC(=O)Nc1nc(C)c(C(=O)N/N=C/N2CCOCC2)s1`, for which the growth in the experiment with SR leukemia is 169%; in the experiment on RPMI-8226 leukemia, 116%; in the experiment on OVCAR-8 ovarian it was 115%; with OVCAR-5 ovarian it was 106%; in the experiment with OVCAR-4 ovarian it was 119%; with SK-OV-3 ovarian, 110%. Further, the growth in the experiment with IGROV1 ovarian was 70.3%; in the experiment on OVCAR-3 ovarian it was 104%; in the experiment on HS 578T breast, 97.6%; with NCI/ADR-RES ovarian, 120%; in the experiment on T-47D breast it was 102%; with MDA-MB-435 melanoma, 127%. Further, the growth in the experiment with SW-620 colon is 107%; with MCF7 breast, 98.6%; in the experiment with HCT-116 colon, 93.8%; in the experiment with HCC-2998 colon it was 157%; in the experiment on KM12 colon, 105%.
For the molecule `COc1nc(OC)nc(-c2cc(C(=O)c3ccc(Br)cc3)n3cc(C)cc(C)c23)n1`, the growth with SR leukemia is 87%; in the experiment on RPMI-8226 leukemia, 76.4%; in the experiment on OVCAR-8 ovarian it was 54.7%; in the experiment with OVCAR-5 ovarian it was 102%; with OVCAR-4 ovarian, 37.6%; in the experiment on SK-OV-3 ovarian, 53.9%. Also, the growth was 62.4% in the experiment with IGROV1 ovarian; 34.5% in the experiment on OVCAR-3 ovarian; 24.1% in the experiment on HS 578T breast; 58.7% with NCI/ADR-RES ovarian; 37.9% with T-47D breast; 42.7% with BT-549 breast. Further, the growth is 94.9% in the experiment on MDA-MB-435 melanoma; 89.7% in the experiment with SW-620 colon; 36.5% with HCT-116 colon; 86.2% with HCC-2998 colon; 94.2% with KM12 colon.
Turning to `O=C(Nc1ccc(-n2cc(-c3ccncc3)c(-c3ccc(Cl)c(O)c3)n2)cc1)Nc1cc(C(F)(F)F)cc(C(F)(F)F)c1`, the growth was -0.887% (active) with SR leukemia; -25.7% (active) in the experiment on RPMI-8226 leukemia; 18.2% in the experiment with OVCAR-8 ovarian; 38.2% in the experiment with OVCAR-5 ovarian; 26.5% in the experiment with OVCAR-4 ovarian; 15% in the experiment on SK-OV-3 ovarian. In addition, the growth is 23.4% in the experiment with IGROV1 ovarian; 17.3% in the experiment on OVCAR-3 ovarian; -31.2% (active) in the experiment with HS 578T breast; 11.3% in the experiment on NCI/ADR-RES ovarian; 23.8% in the experiment on T-47D breast; 6.62% (active) in the experiment on MDA-MB-435 melanoma. Moreover, the growth is 26.1% in the experiment on SW-620 colon, 11% with MCF7 breast, 10.5% in the experiment with HCT-116 colon and 36.1% in the experiment on HCC-2998 colon.
`CC(=O)N1CCN(CCNC(=O)n2cc(-c3ccncc3)c(-c3ccc(O)c(Cl)c3)n2)CC1`: the growth in the experiment with SR leukemia was 85%; in the experiment with RPMI-8226 leukemia, 102%; in the experiment with OVCAR-8 ovarian, 106%; in the experiment on OVCAR-5 ovarian it was 114%; in the experiment on OVCAR-4 ovarian, 127%; in the experiment on SK-OV-3 ovarian, 104%. Further, the growth in the experiment on IGROV1 ovarian is 127%; in the experiment with OVCAR-3 ovarian, 112%; with HS 578T breast it was 139%; with NCI/ADR-RES ovarian, 107%; in the experiment with T-47D breast, 112%; in the experiment on MDA-MB-435 melanoma it was 103%. Further, the growth in the experiment on SW-620 colon is 130%; with MCF7 breast, 102%; in the experiment with HCT-116 colon, 111%; with HCC-2998 colon, 118%; with KM12 colon, 103%.
